# Laboratory results published in the supplement of paper PMC3334620.
# The full ranking holds about 33,000 sequences; the median of “E-score (-0.5 to 0.5)” is about -0.036, and the highest 2% start at about 0.37. Many of the other results were omitted from the sample, so the highest values are more common in it than they were.
# Target: T1, Yer064c (UniProt P40041)
# T1 sequence: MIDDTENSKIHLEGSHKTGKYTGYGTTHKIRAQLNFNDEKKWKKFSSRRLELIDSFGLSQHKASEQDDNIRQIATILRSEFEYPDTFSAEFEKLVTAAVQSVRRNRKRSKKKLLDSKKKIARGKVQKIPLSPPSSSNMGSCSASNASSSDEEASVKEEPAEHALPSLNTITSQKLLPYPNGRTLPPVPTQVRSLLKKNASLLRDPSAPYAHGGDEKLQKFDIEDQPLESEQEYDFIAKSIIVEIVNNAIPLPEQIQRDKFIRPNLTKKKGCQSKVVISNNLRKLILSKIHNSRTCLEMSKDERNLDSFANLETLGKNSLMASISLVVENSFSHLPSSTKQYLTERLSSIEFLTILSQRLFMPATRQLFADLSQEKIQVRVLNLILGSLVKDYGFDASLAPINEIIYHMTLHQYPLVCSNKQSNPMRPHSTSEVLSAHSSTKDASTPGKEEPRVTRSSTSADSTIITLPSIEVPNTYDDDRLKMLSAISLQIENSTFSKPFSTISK
# Assay: PBM E-score (8-mer binding enrichment) (E-score (-0.5 to 0.5)); higher = stronger / more preferred TF binding
# Conditions: protein concentration: 200 nM; construct: GST-full length
# Procedure, shortened: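 For each ungapped eight-base word taken together with its reverse complement, the Universal PBM Analysis Suite assigned an E-score. Binding data came from GST-tagged yeast transcription factors, applied at about 100-200 nM, on universal all-10-mer Agilent arrays made double-stranded by primer extension. Fluorescent anti-GST marked bound protein, and scans were normalised with masliner.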
row,Sequence,PBM E-score
1,ATCAGAAC,0.127
2,GAACCAGA,0.0172
3,GACTAAAC,0.435
4,GTCACAAC,0.213
5,AGCGCCGA,-0.00218
6,TGCTGAAA,-0.0596
7,ATGATTCC,0.456
8,CACTCCGC,-0.0571
9,AGCGACCA,-0.173
10,ATCTGGCA,-0.118
11,AAATCATT,0.359
12,CAGGAGTA,0.0894
13,AGTTGCCC,0.00742
14,ATCAGTCA,0.434
15,TCAGTCAA,0.348
16,CAACTAAC,0.132
17,AACAGCAG,-0.26
18,ATCGTGAG,0.124
19,AAGACACG,-0.0488
20,GTGAATAA,0.0323
21,GTCGTCAC,0.142
22,GAGTCAAC,0.474
23,CCTCACGA,-0.0431
24,TATCATCA,0.0107
25,AGAAGACG,-0.0622
26,GCAGATGC,-0.257

row,Sequence,PBM E-score
1,CAATCCGG,-0.0586
2,GCAGAACC,-0.118
3,AAGCTTGG,-0.0782
4,AAGCTTAA,0.0226
5,CCGTCACA,-0.22
6,GATCATCA,0.142
7,CGTGACGC,-0.00579
8,AACTACTC,0.199
9,ACGACTAG,0.359
10,AGGAGTCG,0.375
11,AATCATGG,0.42
12,AGGTAGGC,-0.231
13,GGGAATCA,0.418
14,AGGCATCG,-0.125
15,CGGTCAAG,-0.055
16,ATTCACTG,0.138
17,ATCCACTC,-0.0532
18,TCGAGTCA,0.471
19,ATTCAGCG,-0.0722
20,GACTCGTA,0.419
21,GCTCTCCA,-0.226
22,CCATAGTA,0.0975
23,GTCACGAA,0.106
24,GGACGTCA,-0.0394
25,CGGTAGGC,-0.178
26,AGTCACAG,0.467

row,Sequence,PBM E-score
1,CGGTACAG,-0.12
2,ACGCACGG,-0.192
3,GGAATCCC,-0.166
4,AGTCGTAT,0.379
5,TAAGACAA,-0.0363
6,CGCGAGCC,0.0358
7,CTTTAATC,0.29
8,AGTCTTTC,0.372
9,AAGACTTG,0.165
10,GAGACCAA,-0.0383
11,CCACGTAA,-0.177
12,AGTAATCC,0.0831
13,GTACTAAC,0.128
14,GACTCACC,0.478
15,AATCAATC,0.301
16,CAAGCCGG,-0.108
17,ACACGACT,0.408
18,CGCGGACC,-0.262
19,TAGATGAA,0.00973
20,CGTTCACA,0.0136
21,GATGATCA,0.323
22,CAATAGTG,0.0438
23,AACTGAAC,-0.119
24,ATGGTGCC,-0.358
25,GCCGTCGA,-0.0942
26,ATTCGTCG,0.0523

row,Sequence,PBM E-score
1,ACTATCTC,0.212
2,ACCAGCGC,-0.221
3,GATTAATC,0.391
4,CCCTCCCA,-0.298
5,ACTCACTG,0.374
6,CCCCGCTA,-0.209
7,CCTAGTCG,0.263
8,CAGAACTG,0.139
9,GGACCATA,-0.109
10,CGTCATGA,0.253
11,GTAGAAAC,-0.119
12,AGTCAGGC,0.449
13,TACTCAAA,0.201
14,GTCAGTGA,0.31
15,TACTAGTA,0.216
16,AGACTCCC,0.32
17,AGCACTCA,0.119
18,TCGAGCCA,-0.00283
19,GTCAGTCA,0.451
20,AAGGAACG,-0.167
21,CGTCGTCA,-0.142
22,GGGAGCTA,-0.13
23,CGCGACAA,0.124
24,ACATTCAT,0.0768
25,CTATCCCA,-0.208
26,CTGATTTC,0.222

row,Sequence,PBM E-score
1,CACCTAGG,0.0188
2,AGAGTCTA,0.158
3,ATGTAGTC,0.382
4,CATAGTCC,0.304
5,ATGATTTA,0.415
6,AGGACTTA,0.234
7,ACTGAGTG,0.161
8,AATTGTAG,0.13
9,AGTCATAA,0.476
10,CTAATCAG,0.286
11,AGCTGTCG,-0.196
12,ACAAGTCA,0.374
13,GTAGTCAC,0.479
14,TATTCAGA,0.0473
15,CTGACTGA,0.395
16,AGAGTCTC,0.332
17,ACGGAGTG,-0.215
18,CGTCACAG,-0.031
19,ATGCCAGA,-0.0495
20,AATACCAA,-0.0127
21,ATGTACTG,0.0673
22,ATTGGTTG,-0.0268
23,CAGTGATC,0.0804
24,CCGCGGAC,-0.0248
25,GATTAACC,0.294
26,GACTAAAA,0.429

row,Sequence,PBM E-score
1,ATTCAATG,0.204
2,TGATTGAA,0.333
3,AACAGTCT,0.204
4,CGACTACG,0.337
5,GACAGTCA,0.409
6,CTGCGGAC,-0.0565
7,GAATCAGC,0.417
8,CCGGATTA,-0.0124
9,AAGAATCA,0.392
10,AAACTAAA,0.0515
11,ACCGCTCT,-0.114
12,CAAACCGC,-0.0599
13,CGTCAGAC,-0.124
14,AATGGCAC,-0.231
15,GAATGAGA,0.0143
16,GCTCGCAC,-0.24
17,CCAGTCAC,0.313
18,AAACCACA,-0.0212
19,CTGGGCTA,-0.161
20,TAGCTCCA,-0.0907
21,ACGTCACT,-0.0404
22,CGTCATAA,-0.00764
23,CGGCGATC,-0.0422
24,ACTCATAT,0.368
25,AAATCAAG,0.0497
26,AGACACCG,0.11

row,Sequence,PBM E-score
1,CCACAAAG,-0.0168
2,CTGACTAA,0.48
3,ACTGCGGA,-0.0234
4,CACTAAGA,0.119
5,AGGAGCTC,-0.0695
6,CTTCTGCC,-0.225
7,CCCGACTA,0.314
8,ACTAATCT,0.273
9,ACATGACT,0.48
10,GCTACTAA,-0.101
11,CTGTAGTC,0.416
12,AACTCACG,0.211
13,ATTGAATC,0.375
14,TCCCAGCA,-0.0166
15,CGCGTCTA,-0.228
16,ACCACTTG,-0.0296
17,CAGACTGA,0.134
18,CGTGAGTC,0.48
19,AGTCGTCG,0.375
20,ACGTCATG,0.21
